# Test results taken from the supplement of paper PMC7156485.
# Unmarked numbers belong to inactive results.
# Test system: TDF
# Test: H1.0 immunofluorescence intensity relative to DMSO (% of DMSO); higher = stronger H1.0 induction, active = 120 or more
# Conditions: concentration: 10 µM; 24 h
# Method in brief: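 HCC1569 and TDF cells were seeded at 800 per well in 384-well plates in RPMI with 10% FBS and treated with compounds at 10 µM for 24 h at 37 °C, in triplicate. After fixation in 3.7% formaldehyde, cells were stained with a rabbit anti-H1.0 antibody, an AlexaFluor 647 secondary and DAPI, and six fields per well were imaged at ×10. H1.0 nuclear intensity or cell number is given as percent of the plate control, using the median of replicates, with HCC1569 values smoothed for positional effects.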
# 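Note: TDF is a line of transformed human dermal fibroblasts of mesenchymal origin.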
row,Structure (SMILES),H1.0 immunofluorescence intensity
1,CC(C)NP(=O)(NC(C)C)OP(=O)(NC(C)C)NC(C)C [Tetraisopropyl pyrophosphoramide],94.9
2,COc1ccc2c(c1)=NC1=C(C)NCCC=21 [Harmaline],97.5
3,CC1OC1P(=O)([O-])[O-].[Na+].[Na+] (stereo unspecified) [Phosphomycin disodium],101
4,COc1cc(C(=O)OC2CC3CCC(C2)N3C)ccc1O (stereo unspecified) [Fillalbin],98.2
5,O=C(O)C=CC(=O)O.O=C(O)C=CC(=O)O.c1ccc2nc(N3CCNCC3)ccc2c1 [Quipazine dimaleate],90
6,CC1OC(OC2CC(O)C3(CO)C4C(O)CC5(C)C(C6COC(=O)C6)CCC5(O)C4CCC3(O)C2)C(O)C(O)C1O (stereo unspecified) [Dihydroouabain],104
7,NCCCNCCSP(=O)(O)O [Amifostine],91.8
8,"COc1ccc2c3c1OC1C(=O)CCC4(O)C(C2)N(CC2CC2)CCC314.Cl (single isomer, unassigned; (-)) [(-)-3-Methoxynaltrexone hydrochloride]",88.4
9,Cc1c(N)nc(C(CC(N)=O)NCC(N)C(N)=O)nc1C(=O)NC(C(=O)NC(C)C(O)C(C)C(=O)NC(C(=O)NCCc1nc(-c2nc(C(=O)NCCC[S+](C)C)cs2)cs1)C(C)O)C(OC1OC(CO)C(O)C(O)C1OC1OC(CO)C(O)C(OC(N)=O)C1O)c1cnc[nH]1.O=S(=O)([O-])O (stereo unspecified) [Bleomycin sulfate],88.5
10,O=[N+]([O-])c1ncc[nH]1 [Azomycin],97.8
11,CC(N)Cc1c[nH]c2ccc(O)cc12.O=C(O)C=CC(=O)O (stereo not drawn) [alpha-Methyl-5-hydroxytryptamine maleate],90.3
12,"C[N+]1(C)C2CC(OC(=O)C(CO)c3ccccc3)CC1C1OC12.[Br-] (single isomer, unassigned; (-)) [(-)-Scopolamine methyl bromide]",95.7
13,COc1cc(C=C(C#N)C#N)cc(O)c1O [Tyrphostin AG 34],96.3
14,CC(NC(C)(C)C)C(=O)c1cccc(Cl)c1.Cl (stereo unspecified) [Bupropion hydrochloride],102
15,"C/C(Nc1ccccc1)=C1\C(=O)NC(Cc2ccccc2)C1=O (stereo unspecified) [(3E)-3-(1-anilinoethylidene)-5-benzyl-2,4-pyrrolidinedione]",193 (active)
16,CC(C)C1(NC(=O)C2CC3c4cccc5[nH]cc(c45)CC3N(C)C2)OC2(O)C3CCCN3C(=O)C(Cc3ccccc3)N2C1=O (stereo unspecified) [Dihydroergocristine],90.4
17,OC1CN2CCC(O)C2C(O)C1O (stereo unspecified) [Castanospermine],89.5
18,Cc1cc(C2CCCN2C)on1 (stereo unspecified),90.2

row,Structure (SMILES),H1.0 immunofluorescence intensity
1,CC(C)NCC(O)c1ccc(N)c(C#N)c1 (stereo unspecified) [Cimaterol],87.7
2,NNC(=O)c1ccc(O)cc1 [4-Hydroxybenzhydrazide],97.5
3,CCCCCCCCCCCCCCCC(=O)OCC(COP(=O)([O-])OCC[N+](C)(C)C)OC(C)=O (stereo unspecified),98.7
4,CCCN(CCC)C(=O)Cc1c(-c2ccc(Cl)cc2)nc2ccc(Cl)cn12,100
5,Br.CCCN(CCC)CCc1ccc(O)c(O)c1 [Dipropyldopamine hydrobromide],90.8
6,COc1ccc2c(c1)C(=Cc1cnc[nH]1)C(=O)N2,98.1
7,CN1C2CCC1CC(OC(=O)C(CO)c1ccccc1)C2.CN1C2CCC1CC(OC(=O)C(CO)c1ccccc1)C2.O.O=S(=O)(O)O (stereo unspecified) [Atropine sulfate],91.8
8,N#CC(C#N)=Cc1ccc([N+](=O)[O-])c(O)c1 [Tyrphostin AG 126],102
9,CP(=O)([O-])C1=CC[NH2+]CC1,91.8
10,O=C(O)CC[N+](=O)[O-] [3-Nitropropionic acid],89.6
11,CN(C)Cc1c[nH]c2ccccc12 [Gramine],94.1
12,CCN(CCCl)Cc1ccccc1Br.Cl [DSP-4 hydrochloride],92.8
13,"NCCN(CCN)N(O)N=O [1,1-bis(2-aminoethyl)-2-hydroxy-3-oxotriazane]",93.1
14,CCN1CC2(COC)CCC(OC)C34C5CC6C(OC)CC7(OCOC7(C(O)C23)C14)C5C6OC (stereo unspecified) [Delcorine],99
15,CN1C2CCC1CC(OC(=O)C(CO)c1ccccc1)C2.CN1C2CCC1CC(OC(=O)C(CO)c1ccccc1)C2.O=S(=O)(O)O (stereo unspecified) [Atropine sulfate],91.7
16,"O=c1[nH]c2ccccc2n1C1CCN(Cc2ccc(-c3nc4cc5[nH]cnc5cc4nc3-c3ccccc3)cc2)CC1 [Akt Inhibitor VIII, Isozyme-Selective, Akti-1/2]",105
17,CC(C)(C)c1cc(C=C(C#N)C#N)cc(C(C)(C)C)c1O [Tyrphostin A9],117
18,"CN1CC(CO)CC2c3cccc4[nH]cc(c34)CC21 (stereo unspecified) [9,10-Dihydrolysergol]",102
